Test results as given in PubChem BioAssay (EPA / NIEHS).
Results filed as inconclusive are left out. The source made the active and inactive calls. How the source made its calls: active means hit-call score of the fitted dose curve at least 0.9, where 1 is the maximum; inconclusive means response in the unintended direction; inactive means score below 0.9.

Tested on: SRY-box transcription factor 2 (SOX2) Protein Expression, Deisenroth Lab, SOX2 (gene 6657)
Experiment: CCTE_Deisenroth_DEVTOX-GLR_Endo_SOX2: CCTE's DevTox GLR-Endo Assay Evaluation of SRY-box transcription factor 2 (SOX2) Protein Expression, Deisenroth Lab (AID 2284412)
Method: CCTE_Deisenroth_DEVTOX-GLR_Endo assay is a cell-based, multiplex-readout assay that uses RUES2-GLR, a human pluripotent cell line, with measurements taken at 48 hours after chemical dosing in a 384-well microplateCCTE_Deisenroth_DEVTOX-GLR_Endo_SOX2 is 1 of 4 assay components calculated from the CCTE_Deisenroth_DEVTOX-GLR_Endo assay and it measures the percentage of cells in an ectoderm state. Using a type of inducible fluorescent protein reporter, gain-of-signal activity can be used to understand changes in gene expression with fluorescent microscopy. The percentage SOX2+ cells are determined by calculating the number of SOX2+ cells divided by the cell count. To generalize the intended target to other relatable targets, this assay component is annotated to the transcription factor intended target family, where the subfamily is SRY-related HMG-box.Data from the assay component CCTE_Deisenroth_DEVTOX-GLR_Endo_SOX2 was analyzed as 1 assay endpoint. The endpoint is the percent SOX2+ cell population minus the 0.2% DMSO control in the CCTE_Deisenroth_DEVTOX-GLR_Endo assay. Furthermore, this assay endpoint can be referred to as a secondary readout, because this assay has produced multiple assay endpoints where this one serves as a measure of ectoderm differentiation.
All assay protocols are aligned to the DevTox GLR-Endo assay workflow. […]

Row | Compound | AC50
1 | CCCCc1oc2ccccc2c1C(=O)c1cc(I)c(OCCN(CC)CC)c(I)c1 | 31 µM (active)
2 | CN(C)CCOC(c1ccccc1)c1ccccc1 | 2.01 µM (active)
